According to PubChem BioAssay (NCI):
Compounds without any hit were thinned out: in the full panel of roughly 83,000, 20% have a hit.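 Testing used 96-well plates and a 48-hour single-concentration exposure. Example: -40 means 40% of the starting cells died.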 Activity calls are given as the source filed them.

The compounds below were run on PC-3 prostate (assay: NCI-60 one-dose screen, 48 h (100 = growth as untreated, 0 = no growth, -100 = all killed)). Settings: 10 µM unless noted.
Description: Growth inhibition of the PC-3 human tumor cell line is measured as a screen for anti-cancer activity. Cells are grown in 96 well plates and exposed to the test compound for 48 hours. Compounds are tested at a single concentration, which is 10^-5 M for most compounds. The reported endpoint is percent growth (GI% or GIPRCNT), where numbers from 0 - 100% represent growth inhibition, and numbers from -100% - 0 represent cell death. For example, a value of 40 represents 60% growth inhibition. A value of 0 means no net growth occurred over the course of the experiment. A value of -40 indicates 40% of cells at the beginning of the experiment died by the end of the experiment. A value of -100 means all cells are dead at the end of the experiment.
NCI-60 Human Tumor Cell Lines Screen was performed using the standard one-dose NCI protocol, which is described in more detail at https://dtp.cancer.gov/discovery_development/nci-60/default.htm.
Compounds with GIPRCNT values below 10 were considered active. Activity score was based on GIPRCNT using the following formula: […]
Score is 0 for GIPRCNT values of 100 or above, 50 for GIPRCNT values of 0, and 100 for GIPRCNT values of -100.

Compound	growth
Cc1ccccc1[C@H]1C(C(=O)c2ccc(Cl)cc2)C2(N[C@@H]1c1ccccc1)C(=O)Nc1ccccc12 (stereo not given in full)	-22.6% (active)
Cc1ccc(Cc2cnc(NC(=O)c3ccc(/C=C4\SC(=S)N(C)C4=O)cc3)s2)cc1	37.3% (inactive)
COc1cc2oc(-c3cccc(C(=O)Nc4ccc(Cl)cc4)c3)cc(=O)c2c(OCC(=O)N[C@@H](Cc2ccccc2)C(=O)O)c1OC	97.5% (inactive)
C#CCOc1cc(N(CC)CC)ccc1C(C(=O)NC(C)(C)C)N(C(=O)C1CCc2cc(F)ccc2O1)c1ccc(Br)cc1 (stereo not given)	38.8% (inactive)
COc1ccc(C(=O)/C=C/c2ccccc2Br)cc1S(N)(=O)=O	21% (inactive)
CCC(C)(C)c1ccc(OCCCCN2CCN(c3ccncc3)CC2)cc1	19.3% (inactive)
Cc1cccc(Nc2nc3ccccc3nc2/C=C/c2ccc(F)cc2)c1	89.1% (inactive)
CC1=C(C(=O)OCc2ccccc2)C(c2ccc(-n3cncn3)cc2)n2c(nc3ccccc32)N1 (stereo not given)	43.3% (inactive)
C=C1CCC2C3(C)COC(c4cc(F)cc(F)c4)OC3CCC2(C)C1CC(O)C1=CCOC1=O (stereo not given)	25.8% (inactive)
C#CCOc1cc(N(CC)CC)ccc1C(C(=O)NC(C)(C)C)N(C(=O)C1CCc2cc(F)ccc2O1)c1ccccc1Br (stereo not given)	27.3% (inactive)
COc1ccc(C(=O)/C=C/c2cccc(Cl)c2Cl)cc1S(N)(=O)=O	5% (active)
O=C1C(=Nc2ccc(F)c(Cl)c2)c2cccc3cccc1c23	77.9% (inactive)
COc1ccc(-c2nc3cc(C)ccc3n2CC(=O)N=Nc2c(O)[nH]c3ccccc23)cc1	8.89% (active)
COc1ccc(NC(=O)Cn2c(O)c(N=Nc3ccc(S(N)(=O)=O)cc3)c3ccccc32)cc1	14.4% (inactive)
O=C(Cn1nc(-c2ccccc2)ccc1=O)N/N=C/c1ccc(N2CCOCC2)cc1	102% (inactive)
Cc1cc2nc3c4ccccc4n(CCNCCN(C)C)c3nc2cc1C	18.2% (inactive)
N#Cc1c(-c2cccnc2)cc(-c2ccc3ccccc3c2)[nH]c1=O	95.5% (inactive)
CN(C)c1nc(NCCNS(=O)(=O)c2ccc(C(=O)/C=C/c3ccc(C(F)(F)F)cc3)cc2)nc(Nc2ccc(F)cc2)n1	-33.5% (active)
COc1cc2c(c(OC)c1OC)C(=O)CC(c1cccc(NC(=O)c3cc(N)ccc3Cl)c1)O2 (stereo not given)	47.3% (inactive)
CC1[C@H]2[C@H](C[C@H]3[C@@H]4CC=C5c6sc(Nc7ccccc7F)nc6CC[C@]5(C)[C@H]4CC[C@@]32C)O[C@]12CC[C@@H](C)CO2 (stereo not given in full)	-47.2% (active)

Compound	growth
CN(C)c1nc(NCCNS(=O)(=O)c2ccc(C3=Nc4c(N)nc(N)nc4NC(c4ccc(C(F)(F)F)cc4)C3)cc2)nc(Nc2ccc(F)cc2)n1 (stereo not given)	17.8% (inactive)
O=C(NNc1nc2cc(F)ccc2n2c(C(=O)N3CCN(C4CC4)CC3)ccc12)c1ncccn1	49% (inactive)
CN(C)c1nc(NCCNS(=O)(=O)c2ccc(C(=O)/C=C/c3ccc(F)cc3)cc2)nc(Nc2ccc(F)cc2)n1	-75.2% (active)
CC(=O)Nc1cccc(Nc2nc(NCc3ccccc3)c3ccccc3n2)c1	-73.2% (active)
CN1CCN(c2ccc3c(c2)nc(NNC(=O)c2cnccn2)c2cccn23)CC1	11.7% (inactive)
CCN(CC)C(=O)N/C(N)=N/c1nc2ccccc2s1	54.9% (inactive)
COCOc1cc2c(=O)c(C)c(C(=O)N[C@@H](Cc3ccccc3)C(O)C(=O)NCc3ccccc3)oc2cc1OC (stereo not given in full)	73.4% (inactive)
C=C1CC[C@@H]2[C@]3(C)COC(c4cn[nH]c4-c4ccc(OC)cc4)O[C@@H]3CC[C@@]2(C)[C@@H]1C/C=C1/C(=O)OCC1O (stereo not given in full)	39.3% (inactive)
CC1(C)CC[C@]2(C(=O)O)CC[C@]3(C)C(=CCC4[C@@]5(C)C[C@@H](O)[C@@H]6OC(c7ccc(F)cc7)OC[C@@]6(C)C5CC[C@]43C)C2C1 (stereo not given in full)	17.6% (inactive)
Cc1ccc2c(c1)nc(-c1ccccc1)n2CC(=O)N=Nc1c(O)[nH]c2ccc(Br)cc12	-78% (active)
C#C[C@]1(O)CC[C@H]2[C@@H]3CC=C4c5sc(-c6ccc(O)c(O)c6)nc5CC[C@]4(C)[C@H]3CC[C@@]21C	-58.9% (active)
COc1cc(/C=C/C(=O)c2nnn(-c3ccc(Cl)cc3)c2C)cc(OC)c1OC	30.6% (inactive)
COc1ccc(/C=C/c2nc3ccccc3c(=O)n2CC(=O)Nc2ccc(OC)cc2)cc1	46.1% (inactive)
O=C1Nc2cc(Cl)ccc2/C1=C/c1cccc(OCc2ccccn2)c1	20.1% (inactive)
COc1ccc(/C=C2\C(=N)N=C(SCc3nc4ccccc4[nH]3)NC2=O)cc1	122% (inactive)
CC12CC[C@@H]3[C@]4(C)COC(c5cn[nH]c5-c5cccc(Br)c5)O[C@@H]4CC[C@@]3(C)[C@@H]1CC(C1=CCOC1=O)O2 (stereo not given in full)	12.9% (inactive)
COc1cc(C2CC(c3cc(OC)c(OC)c(OC)c3)=NN2C(C)=O)ccc1OCc1ccc(F)cc1 (stereo not given)	27.7% (inactive)
COc1cc(NC(=O)c2cccc(C3CCc4c(cc(OC)c(OC)c4OC)O3)c2)cc(OC)c1OC (stereo not given)	18.2% (inactive)
C/C(=N\Nc1ccc(S(N)(=O)=O)cc1)c1ccc(N=Nc2c(Nc3ccccc3)[nH][nH]c2=O)cc1	20% (inactive)
CC(=O)OC[C@@]1(C)C2CC[C@]3(C)C(CC=C4C5CC(C)(C)CC[C@]5(C(=O)Nc5ccc(F)cc5)CC[C@]43C)[C@@]2(C)C[C@@H](OC(C)=O)[C@@H]1OC(C)=O (stereo not given in full)	34.5% (inactive)
